This is an account of results in paper PMC7862700, “An all-to-all approach to the identification of sequence-specific readers for epigenetic DNA modifications on cytosine”.

Common to all, as to assay: DAPPL (digital affinity profiling via proximity ligation, sequencing); 10 mM Tris-HCl pH 7.5, 50 mM NaCl, 1 mM DTT, 4% glycerol, room temperature, 30 min; GST-TFs on glutathione beads, 16-mer random dsDNA library, 0.1% formaldehyde crosslink after washing; high values mean tight binding
For one experiment, the target named is T1, FLI1 (Homo sapiens, UniProt Q01543 1-452).
T1 sequence: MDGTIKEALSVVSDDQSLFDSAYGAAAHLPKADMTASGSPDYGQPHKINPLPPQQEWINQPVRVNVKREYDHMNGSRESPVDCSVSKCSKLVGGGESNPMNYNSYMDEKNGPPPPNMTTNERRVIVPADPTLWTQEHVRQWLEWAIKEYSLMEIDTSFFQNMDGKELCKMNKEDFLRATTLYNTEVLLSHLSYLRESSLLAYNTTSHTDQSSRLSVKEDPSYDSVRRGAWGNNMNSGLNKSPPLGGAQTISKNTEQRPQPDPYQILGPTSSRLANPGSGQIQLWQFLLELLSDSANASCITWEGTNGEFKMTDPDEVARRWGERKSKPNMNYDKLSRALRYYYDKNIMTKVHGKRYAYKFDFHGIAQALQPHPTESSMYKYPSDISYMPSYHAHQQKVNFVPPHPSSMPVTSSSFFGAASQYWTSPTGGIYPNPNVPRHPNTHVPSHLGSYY
To be noted: protein: recombinant; tags: N-terminal GST; dsDNA, one strand shown. Put shortly:
(§1)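 Binding signal is given per hexamer as its read frequency for a factor divided by its frequency in the tag-only sample. GST-fused human transcription factors were expressed in yeast, captured on glutathione beads, barcoded with DNA and pooled with that sample, then incubated with 200 nmole of a 16-mer random double-stranded DNA library in Tris/NaCl/DTT/glycerol buffer for 30 min at room temperature. The pools were then washed, crosslinked, proximity-ligated, amplified by PCR and sequenced on an Illumina NextSeq500.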

The target of the next experiment is T2, ELK1 (Homo sapiens, UniProt P19419 1-428).
T2 sequence: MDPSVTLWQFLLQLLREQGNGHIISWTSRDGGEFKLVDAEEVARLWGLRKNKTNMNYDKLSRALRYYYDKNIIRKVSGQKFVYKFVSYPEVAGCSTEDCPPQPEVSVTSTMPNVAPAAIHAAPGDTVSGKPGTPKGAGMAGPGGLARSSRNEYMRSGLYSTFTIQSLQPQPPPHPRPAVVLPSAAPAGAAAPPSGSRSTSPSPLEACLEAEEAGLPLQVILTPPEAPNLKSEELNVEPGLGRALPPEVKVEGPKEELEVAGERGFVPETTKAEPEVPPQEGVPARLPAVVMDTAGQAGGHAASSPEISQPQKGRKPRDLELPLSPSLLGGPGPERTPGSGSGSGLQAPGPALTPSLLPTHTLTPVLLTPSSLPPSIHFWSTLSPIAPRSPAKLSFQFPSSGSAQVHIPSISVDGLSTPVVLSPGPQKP
The note with it: protein: recombinant; tags: N-terminal GST; dsDNA, one strand shown. In outline: as §1

For another experiment, the target named is T3, GABPA (Homo sapiens, UniProt Q06546 1-454).
T3 sequence: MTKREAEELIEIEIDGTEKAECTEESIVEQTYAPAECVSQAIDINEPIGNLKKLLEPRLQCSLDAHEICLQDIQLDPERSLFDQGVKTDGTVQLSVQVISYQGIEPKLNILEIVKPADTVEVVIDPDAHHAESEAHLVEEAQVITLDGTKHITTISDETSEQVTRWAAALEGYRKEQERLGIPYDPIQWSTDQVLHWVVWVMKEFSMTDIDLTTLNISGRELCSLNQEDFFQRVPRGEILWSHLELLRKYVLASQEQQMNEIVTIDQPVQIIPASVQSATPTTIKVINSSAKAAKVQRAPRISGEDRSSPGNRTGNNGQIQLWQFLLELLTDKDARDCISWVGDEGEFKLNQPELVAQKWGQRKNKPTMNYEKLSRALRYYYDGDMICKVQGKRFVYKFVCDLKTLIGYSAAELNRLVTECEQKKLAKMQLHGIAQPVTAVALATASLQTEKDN
The note with it: protein: recombinant; tags: N-terminal GST; dsDNA, one strand shown. In outline:
as §1

For another experiment, the target named is T4, ERG (Homo sapiens, UniProt P11308 1-479).
T4 sequence: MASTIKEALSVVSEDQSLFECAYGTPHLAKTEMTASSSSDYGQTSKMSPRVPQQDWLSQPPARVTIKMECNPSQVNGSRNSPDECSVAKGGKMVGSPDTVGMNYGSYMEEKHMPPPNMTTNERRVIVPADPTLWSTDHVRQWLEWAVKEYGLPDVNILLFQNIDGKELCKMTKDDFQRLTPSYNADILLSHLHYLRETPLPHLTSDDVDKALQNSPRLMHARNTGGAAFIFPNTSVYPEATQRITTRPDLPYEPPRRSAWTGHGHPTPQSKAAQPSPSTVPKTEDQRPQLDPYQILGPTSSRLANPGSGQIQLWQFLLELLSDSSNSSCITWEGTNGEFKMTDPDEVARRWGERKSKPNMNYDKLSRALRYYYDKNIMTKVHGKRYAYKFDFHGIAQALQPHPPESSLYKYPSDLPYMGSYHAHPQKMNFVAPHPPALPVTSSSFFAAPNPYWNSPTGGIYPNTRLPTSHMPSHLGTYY
The note with it: protein: recombinant; tags: N-terminal GST; dsDNA, one strand shown. In outline:
as §1

In another experiment the target is ELF1 (Homo sapiens, UniProt P32519 1-619). To be noted: protein: recombinant; tags: N-terminal GST; dsDNA, one strand shown. In outline:
as §1

The next experiment addresses T5, EHF (Homo sapiens, UniProt Q9NZC4 1-300).
T5 sequence: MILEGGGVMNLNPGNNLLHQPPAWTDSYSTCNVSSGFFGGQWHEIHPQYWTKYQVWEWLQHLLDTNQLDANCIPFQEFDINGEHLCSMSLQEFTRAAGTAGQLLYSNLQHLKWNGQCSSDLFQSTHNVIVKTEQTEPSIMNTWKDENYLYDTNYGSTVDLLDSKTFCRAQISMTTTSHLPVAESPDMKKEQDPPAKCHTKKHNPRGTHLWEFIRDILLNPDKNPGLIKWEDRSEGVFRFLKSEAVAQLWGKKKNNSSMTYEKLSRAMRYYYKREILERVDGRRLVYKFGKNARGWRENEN
To be noted: protein: recombinant; tags: N-terminal GST; dsDNA, one strand shown. Put shortly: as §1

The target in another experiment is SPI1 (Homo sapiens, UniProt P17947 1-270). To be noted: protein: recombinant; tags: N-terminal GST; dsDNA, one strand shown. In outline:
as §1

A further experiment concerns the target SPIB (Homo sapiens, UniProt Q01892 1-262). The note with it: protein: recombinant; tags: N-terminal GST; dsDNA, one strand shown. In outline: as §1
The target in a further experiment is T6, ELK3 (Homo sapiens, UniProt P41970 1-407).
T6 sequence: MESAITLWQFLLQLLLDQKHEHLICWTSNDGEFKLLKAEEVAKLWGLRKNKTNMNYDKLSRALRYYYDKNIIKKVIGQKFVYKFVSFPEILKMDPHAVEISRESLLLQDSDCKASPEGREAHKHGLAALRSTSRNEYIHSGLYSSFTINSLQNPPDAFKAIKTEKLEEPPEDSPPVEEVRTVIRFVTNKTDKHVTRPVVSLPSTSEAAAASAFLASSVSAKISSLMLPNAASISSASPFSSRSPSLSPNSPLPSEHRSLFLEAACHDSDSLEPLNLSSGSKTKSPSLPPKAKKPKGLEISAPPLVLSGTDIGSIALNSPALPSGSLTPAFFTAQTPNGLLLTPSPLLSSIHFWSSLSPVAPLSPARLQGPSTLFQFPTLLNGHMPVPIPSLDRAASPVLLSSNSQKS
To be noted: protein: recombinant; tags: N-terminal GST; dsDNA, one strand shown. Put shortly: as §1

A further experiment has as its target T7, FEV (Homo sapiens, UniProt Q99581 1-238).
T7 sequence: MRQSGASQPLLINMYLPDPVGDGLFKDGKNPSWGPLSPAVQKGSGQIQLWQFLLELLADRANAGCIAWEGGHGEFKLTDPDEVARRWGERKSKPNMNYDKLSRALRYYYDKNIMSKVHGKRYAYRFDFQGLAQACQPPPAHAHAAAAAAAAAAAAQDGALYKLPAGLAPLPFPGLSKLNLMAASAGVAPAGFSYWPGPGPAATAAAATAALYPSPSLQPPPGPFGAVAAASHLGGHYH
To be noted: protein: recombinant; tags: N-terminal GST; dsDNA, one strand shown. In outline:
as §1

The next experiment concerns the target ETV5 (Homo sapiens, UniProt P41161 1-510). To be noted: protein: recombinant; tags: N-terminal GST; dsDNA, one strand shown. Put shortly: as §1
Another experiment concerns the target HSF1 (Homo sapiens, UniProt Q00613 1-529). The note with it: protein: recombinant; tags: N-terminal GST; chain copies: 3; dsDNA, one strand shown. In outline:
as §1

For the next experiment, the target named is T8, SPIC (Homo sapiens, UniProt Q8N5J4 1-248).
T8 sequence: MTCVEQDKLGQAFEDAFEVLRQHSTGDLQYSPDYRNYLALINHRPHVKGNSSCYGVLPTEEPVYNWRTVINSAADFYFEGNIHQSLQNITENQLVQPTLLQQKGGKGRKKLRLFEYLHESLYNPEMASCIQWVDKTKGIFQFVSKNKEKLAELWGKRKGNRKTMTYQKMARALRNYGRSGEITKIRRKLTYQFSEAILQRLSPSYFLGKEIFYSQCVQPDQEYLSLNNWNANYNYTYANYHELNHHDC
To be noted: protein: recombinant; tags: N-terminal GST; dsDNA, one strand shown. In outline: as §1

The next experiment has as its target ELF4 (Homo sapiens, UniProt Q99607 1-663). The note with it: protein: recombinant; tags: N-terminal GST; dsDNA, one strand shown. Put shortly: as §1
The target in the next experiment is T9, ELK4 (Homo sapiens, UniProt P28324-2 1-405).
T9 sequence: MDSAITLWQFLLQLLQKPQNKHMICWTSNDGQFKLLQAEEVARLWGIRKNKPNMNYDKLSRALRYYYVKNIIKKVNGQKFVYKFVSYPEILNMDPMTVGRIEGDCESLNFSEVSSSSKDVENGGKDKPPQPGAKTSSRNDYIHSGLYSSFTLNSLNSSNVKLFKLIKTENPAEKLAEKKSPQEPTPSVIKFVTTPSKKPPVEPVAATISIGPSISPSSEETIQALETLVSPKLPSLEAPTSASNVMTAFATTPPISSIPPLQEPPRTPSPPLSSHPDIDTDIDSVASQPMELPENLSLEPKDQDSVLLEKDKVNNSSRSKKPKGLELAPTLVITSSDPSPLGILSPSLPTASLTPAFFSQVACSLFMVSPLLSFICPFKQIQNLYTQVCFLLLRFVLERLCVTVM
The note with it: protein: recombinant; tags: N-terminal GST; dsDNA, one strand shown. Put shortly: as §1

Another experiment has as its target T10, ETV2 (Homo sapiens, UniProt O00321 1-342).
T10 sequence: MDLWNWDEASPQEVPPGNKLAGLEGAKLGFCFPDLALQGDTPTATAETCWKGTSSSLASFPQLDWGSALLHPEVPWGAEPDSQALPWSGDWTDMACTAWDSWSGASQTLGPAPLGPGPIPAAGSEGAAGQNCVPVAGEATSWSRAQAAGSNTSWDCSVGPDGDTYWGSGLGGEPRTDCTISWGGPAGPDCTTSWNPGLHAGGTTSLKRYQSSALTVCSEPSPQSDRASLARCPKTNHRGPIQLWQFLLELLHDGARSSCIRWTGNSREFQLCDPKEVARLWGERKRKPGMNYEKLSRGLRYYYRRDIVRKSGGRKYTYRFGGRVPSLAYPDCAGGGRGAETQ
The note with it: protein: recombinant; tags: N-terminal GST; dsDNA, one strand shown. Put shortly:
as §1

A further experiment has as its target T11, ELF3 (Homo sapiens, UniProt P78545 1-371).
T11 sequence: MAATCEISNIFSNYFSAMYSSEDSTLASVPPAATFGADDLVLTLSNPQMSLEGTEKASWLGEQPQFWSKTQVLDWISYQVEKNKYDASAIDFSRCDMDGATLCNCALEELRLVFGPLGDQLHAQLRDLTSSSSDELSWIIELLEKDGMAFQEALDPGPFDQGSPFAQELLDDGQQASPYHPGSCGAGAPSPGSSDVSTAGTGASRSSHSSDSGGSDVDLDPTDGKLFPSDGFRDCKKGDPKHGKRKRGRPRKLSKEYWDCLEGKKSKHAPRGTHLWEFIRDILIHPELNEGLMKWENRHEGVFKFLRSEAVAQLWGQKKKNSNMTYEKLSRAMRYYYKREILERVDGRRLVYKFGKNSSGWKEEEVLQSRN
To be noted: protein: recombinant; tags: N-terminal GST; dsDNA, one strand shown. Put shortly:
as §1

The target of another experiment is CRX (Homo sapiens, UniProt O43186 1-299). The note with it: protein: recombinant; tags: N-terminal GST; dsDNA, one strand shown. In outline:
as §1

A further experiment has as its target ETV1 (Homo sapiens, UniProt P50549 1-477). To be noted: protein: recombinant; tags: N-terminal GST; dsDNA, one strand shown. Put shortly:
as §1

Sequence of ELF4 (Q99607 whole entry): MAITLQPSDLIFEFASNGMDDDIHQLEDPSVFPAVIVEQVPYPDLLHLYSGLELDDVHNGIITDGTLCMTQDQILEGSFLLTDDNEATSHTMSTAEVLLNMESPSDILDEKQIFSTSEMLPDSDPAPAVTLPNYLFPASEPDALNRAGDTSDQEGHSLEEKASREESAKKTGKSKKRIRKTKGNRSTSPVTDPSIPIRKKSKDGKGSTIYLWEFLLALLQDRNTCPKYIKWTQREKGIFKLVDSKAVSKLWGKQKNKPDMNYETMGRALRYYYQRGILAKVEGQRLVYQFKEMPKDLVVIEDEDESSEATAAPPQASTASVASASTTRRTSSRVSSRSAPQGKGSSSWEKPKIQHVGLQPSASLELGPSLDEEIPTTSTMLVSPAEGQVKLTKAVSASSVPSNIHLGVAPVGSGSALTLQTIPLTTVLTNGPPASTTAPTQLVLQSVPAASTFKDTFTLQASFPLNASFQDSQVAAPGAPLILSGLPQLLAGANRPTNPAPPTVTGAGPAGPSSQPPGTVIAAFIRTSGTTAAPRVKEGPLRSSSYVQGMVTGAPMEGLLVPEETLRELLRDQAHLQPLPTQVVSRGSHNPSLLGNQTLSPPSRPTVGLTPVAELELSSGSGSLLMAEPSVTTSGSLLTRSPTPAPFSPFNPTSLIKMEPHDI
Sequence of ELF1 (P32519 whole entry): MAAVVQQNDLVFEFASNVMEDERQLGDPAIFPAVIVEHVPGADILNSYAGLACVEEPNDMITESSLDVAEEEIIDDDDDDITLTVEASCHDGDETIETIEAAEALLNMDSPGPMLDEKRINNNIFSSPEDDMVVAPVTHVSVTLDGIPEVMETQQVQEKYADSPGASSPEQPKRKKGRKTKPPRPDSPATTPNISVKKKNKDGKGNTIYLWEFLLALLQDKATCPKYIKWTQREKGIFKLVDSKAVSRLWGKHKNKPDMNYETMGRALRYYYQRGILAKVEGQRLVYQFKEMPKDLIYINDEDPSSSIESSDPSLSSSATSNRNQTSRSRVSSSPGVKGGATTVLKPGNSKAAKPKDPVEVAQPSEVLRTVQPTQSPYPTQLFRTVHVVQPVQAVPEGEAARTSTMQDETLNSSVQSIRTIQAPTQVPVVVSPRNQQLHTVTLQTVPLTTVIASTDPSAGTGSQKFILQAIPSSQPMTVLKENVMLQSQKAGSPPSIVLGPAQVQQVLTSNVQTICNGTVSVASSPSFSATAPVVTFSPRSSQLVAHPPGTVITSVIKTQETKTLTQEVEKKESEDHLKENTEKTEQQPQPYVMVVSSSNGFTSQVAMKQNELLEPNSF
Sequence of CRX (O43186 whole entry): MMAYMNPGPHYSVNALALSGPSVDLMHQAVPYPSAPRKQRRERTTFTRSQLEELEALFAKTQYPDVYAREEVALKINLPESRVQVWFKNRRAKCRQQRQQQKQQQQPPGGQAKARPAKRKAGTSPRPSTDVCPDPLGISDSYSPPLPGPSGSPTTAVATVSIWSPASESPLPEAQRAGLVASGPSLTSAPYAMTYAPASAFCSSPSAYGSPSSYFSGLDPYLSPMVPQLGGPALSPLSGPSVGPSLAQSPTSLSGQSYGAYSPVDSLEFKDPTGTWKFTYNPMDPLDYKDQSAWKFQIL
Sequence of ETV1 (P50549 whole entry): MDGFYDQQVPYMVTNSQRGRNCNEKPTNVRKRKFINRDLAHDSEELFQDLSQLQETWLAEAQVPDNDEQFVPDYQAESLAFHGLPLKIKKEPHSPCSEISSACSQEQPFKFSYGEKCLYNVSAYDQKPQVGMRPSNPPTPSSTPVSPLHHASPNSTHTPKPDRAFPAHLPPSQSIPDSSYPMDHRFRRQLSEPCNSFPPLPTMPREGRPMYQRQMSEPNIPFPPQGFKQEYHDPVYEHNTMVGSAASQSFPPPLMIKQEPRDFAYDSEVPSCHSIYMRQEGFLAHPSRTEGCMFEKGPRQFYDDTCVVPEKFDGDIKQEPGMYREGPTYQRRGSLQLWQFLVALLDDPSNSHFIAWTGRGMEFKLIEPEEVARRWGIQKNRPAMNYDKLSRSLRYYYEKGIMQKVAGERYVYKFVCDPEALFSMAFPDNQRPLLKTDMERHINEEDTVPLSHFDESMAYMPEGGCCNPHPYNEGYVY
Sequence of ETV5 (P41161 whole entry): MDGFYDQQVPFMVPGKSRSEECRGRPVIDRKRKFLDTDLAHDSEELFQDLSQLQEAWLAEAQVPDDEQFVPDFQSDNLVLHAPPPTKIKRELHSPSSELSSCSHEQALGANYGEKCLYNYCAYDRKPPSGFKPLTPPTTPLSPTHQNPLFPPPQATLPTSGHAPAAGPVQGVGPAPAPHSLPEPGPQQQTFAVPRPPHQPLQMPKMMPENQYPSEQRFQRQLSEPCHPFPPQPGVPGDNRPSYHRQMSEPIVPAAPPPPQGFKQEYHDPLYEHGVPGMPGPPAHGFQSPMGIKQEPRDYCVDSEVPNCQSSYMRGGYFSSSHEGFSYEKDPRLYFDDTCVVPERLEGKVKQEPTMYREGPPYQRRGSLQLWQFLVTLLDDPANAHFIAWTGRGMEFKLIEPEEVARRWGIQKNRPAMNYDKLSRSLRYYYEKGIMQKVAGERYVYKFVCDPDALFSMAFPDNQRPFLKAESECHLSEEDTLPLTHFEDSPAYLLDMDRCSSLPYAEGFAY
Sequence of SPIB (Q01892 whole entry): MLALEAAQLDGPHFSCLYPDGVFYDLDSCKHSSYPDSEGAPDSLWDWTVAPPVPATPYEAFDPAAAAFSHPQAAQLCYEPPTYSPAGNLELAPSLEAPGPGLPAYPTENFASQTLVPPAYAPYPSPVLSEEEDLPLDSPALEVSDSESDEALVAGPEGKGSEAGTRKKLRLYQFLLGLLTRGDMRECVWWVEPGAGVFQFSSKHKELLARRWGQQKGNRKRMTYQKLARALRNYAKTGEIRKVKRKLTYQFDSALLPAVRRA
Sequence of HSF1 (Q00613 whole entry): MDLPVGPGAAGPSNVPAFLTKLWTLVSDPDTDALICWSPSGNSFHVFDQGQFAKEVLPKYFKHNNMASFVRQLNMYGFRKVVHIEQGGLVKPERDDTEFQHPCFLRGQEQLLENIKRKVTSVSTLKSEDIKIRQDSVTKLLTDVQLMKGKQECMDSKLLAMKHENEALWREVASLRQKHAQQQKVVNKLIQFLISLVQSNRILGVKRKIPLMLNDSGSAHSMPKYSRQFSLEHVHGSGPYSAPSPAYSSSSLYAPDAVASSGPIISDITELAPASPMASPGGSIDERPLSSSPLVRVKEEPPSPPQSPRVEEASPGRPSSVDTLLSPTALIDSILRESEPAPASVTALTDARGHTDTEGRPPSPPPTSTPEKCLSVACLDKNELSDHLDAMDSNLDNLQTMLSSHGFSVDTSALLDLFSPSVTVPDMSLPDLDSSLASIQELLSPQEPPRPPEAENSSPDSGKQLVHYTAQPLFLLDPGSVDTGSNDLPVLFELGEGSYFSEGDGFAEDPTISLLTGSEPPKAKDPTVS

Take TTGCAC: the binding signal with FLI1 is 1.3 fold enrichment (6-mer frequency, TF over GST control); in the experiment with ELK1, 1.32 fold enrichment (6-mer frequency, TF over GST control); with GABPA, 1.27 fold enrichment (6-mer frequency, TF over GST control); with ERG, 1.27 fold enrichment (6-mer frequency, TF over GST control); in the experiment with ELF1, 1.28 fold enrichment (6-mer frequency, TF over GST control); with EHF, 1.21 fold enrichment (6-mer frequency, TF over GST control). Further, the binding signal is 1.26 fold enrichment (6-mer frequency, TF over GST control) with SPI1; 1.16 fold enrichment (6-mer frequency, TF over GST control) with SPIB; 1.34 fold enrichment (6-mer frequency, TF over GST control) in the experiment with ELK3; 1.24 fold enrichment (6-mer frequency, TF over GST control) in the experiment with FEV; 1.24 fold enrichment (6-mer frequency, TF over GST control) with ETV5; 1.1 fold enrichment (6-mer frequency, TF over GST control) with HSF1. The binding signal was 1.07 fold enrichment (6-mer frequency, TF over GST control) with SPIC; 1.31 fold enrichment (6-mer frequency, TF over GST control) with ELF4; 1.31 fold enrichment (6-mer frequency, TF over GST control) with ELK4; 1.22 fold enrichment (6-mer frequency, TF over GST control) in the experiment with ETV2; 1.23 fold enrichment (6-mer frequency, TF over GST control) with ELF3; 1.11 fold enrichment (6-mer frequency, TF over GST control) in the experiment with CRX. The binding signal with ETV1 is 1.22 fold enrichment (6-mer frequency, TF over GST control).
